Assay in all cases: NCI-60 one-dose screen, 48 h (100 = growth as untreated, 0 = no growth, -100 = all killed)
Settings in all cases: 10 µM unless noted

Experiment [1] relates to NCI-H23 lung.
Experiment [2] deals with NCI-H226 lung.
For experiment [3], the system named is NCI-H322M lung.
For experiment [4], the system named is HOP-62 NSCLC.
The subject of experiment [5] is NCI-H460 lung.
Experiment [6] relates to HOP-92 NSCLC.
Experiment [7] relates to NCI-H522 lung.
Experiment [8] has as its system A549/ATCC NSCLC.
The test system of experiment [9] is 786-0 renal.
The subject of experiment [10] is COLO 205 colon.
Experiment [11] has as its system DU-145 prostate.
In experiment [12] the test system is K-562 leukemia.
The test system of experiment [13] is MALME-3M melanoma.
The subject of experiment [14] is MDA-MB-231 breast.
Experiment [15] deals with RXF 393 renal.
The test system of experiment [16] is SF-268 CNS.
For experiment [17], the system named is SF-539 CNS.
Experiment [18] has as its system UACC-257 melanoma.
Experiment [19] deals with M14 melanoma.
The subject of experiment [20] is SF-295 CNS.

We go through eight molecules from PubChem BioAssay (NCI).

Compounds without any hit were thinned out: in the full panel of roughly 83,000, 20% have a hit.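 Method: cells in 96-well plates; compound added at one concentration; 48 h incubation; percent growth measured; values under 10 scored active.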 Values without a mark were called inactive. Active and inactive are the calls of the source.

On to `COc1ccc(/C=C2\N=C(c3ccccc3)N(c3cc(OC)c(OC)cc3C(=O)N3N=C(C)CC3=O)C2=O)cc1`, for which the growth in experiment [1] is 102%; in [2], 90.1%; in experiment [3] it was 118%; in experiment [4], 97%; in experiment [5], 94.4%; in experiment [6] it was 78.2%. In addition, the growth in experiment [7] was 82.6%; in experiment [8], 104%; in experiment [9], 98.9%; in experiment [10] it was 112%; in [11], 95.2%; in experiment [12], 81.5%. For the same molecule, the growth in experiment [13] is 126%; in experiment [14], 87.4%; in experiment [15], 93.5%; in experiment [16], 91.4%; in experiment [17], 94.6%; in [18], 128%. Further, the growth in experiment [19] is 97.9%.
For the molecule `COc1ccc2nc(-c3c(-c4ccccc4)nc4ncccn34)[nH]c2c1`, the growth is 105% in experiment [1]; 106% in [2]; 105% in experiment [3]; 108% in [4]; 106% in experiment [5]; 111% in experiment [6]. The growth was 88.7% in experiment [7]; 97.8% in [8]; 103% in [9]; 108% in experiment [10]; 115% in experiment [11]; 101% in [12]. The growth in experiment [13] was 112%; in experiment [14], 99.3%; in experiment [15], 104%; in [16], 109%; in [17] it was 100%; in [18], 105%. In addition, the growth in experiment [19] is 107%.
On to `CN(C)c1ccc(N)c2ccccc12`, for which the growth in [1] was -79.6% (active); in experiment [2] it was 47%; in [3], 58.7%; in experiment [4], 74.1%; in experiment [5] it was 52.5%; in experiment [6], 105%. Moreover, the growth was 80.1% in experiment [7]; 49.5% in [8]; 87.1% in experiment [9]; 19.6% in experiment [10]; -96.4% (active) in [11]; 48.4% in experiment [12]. Also, the growth in [13] was -85.5% (active); in experiment [15], 111%; in experiment [16], 77%; in experiment [20] it was 43.4%; in [17], 38.4%; in experiment [18], -2.3% (active). The growth in experiment [19] was -94.9% (active).
On to `O=C1NC(=Nc2ccc(S(=O)(=O)Nc3nccs3)cc2)S/C1=C\c1coc2ccccc2c1=O`, for which the growth is 100% in [1]; 97.8% in experiment [2]; 101% in [3]; 99.5% in [4]; 101% in [5]; 95.3% in [6]. Also, the growth in experiment [7] is 103%; in experiment [8], 99.7%; in experiment [9], 111%; in [10], 113%; in experiment [11], 121%; in experiment [12] it was 93.8%. Further, the growth in experiment [13] was 109%; in experiment [14], 105%; in [15], 105%; in experiment [16], 123%; in experiment [17], 96.2%; in [18] it was 105%. For the same molecule, the growth in [19] was 105%.
For the molecule `OCC12CCCC(CO)(COC1)C2O` (configuration not stated), the growth in experiment [1] was 97%; in experiment [2], 99.8%; in experiment [3], 115%; in experiment [4], 106%; in experiment [5], 100%; in [6] it was 30.9%. For the same molecule, the growth was 111% in experiment [7]; 101% in experiment [8]; 112% in [9]; 107% in experiment [10]; 127% in experiment [11]; 120% in [12]. In addition, the growth in experiment [13] was 114%; in experiment [14] it was 94.3%; in [15], 121%; in [16] it was 113%; in experiment [17], 105%; in experiment [18], 100%. In experiment [19], the growth is 97.6%.
Regarding `Cc1ccc(Nc2c(C(N)=O)cnc3ccc(S(=O)(=O)Nc4cc(C)on4)cc23)cc1`, the growth is 95.1% in experiment [1]; 95% in experiment [2]; 95.8% in experiment [3]; 89.8% in experiment [4]; 103% in [5]; 84.1% in experiment [6]. For the same molecule, the growth was 92.2% in experiment [7]; 103% in experiment [8]; 106% in experiment [9]; 101% in [10]; 109% in experiment [11]; 117% in experiment [12]. Also, the growth in experiment [13] is 108%; in [14] it was 99.5%; in experiment [15] it was 105%; in [16], 104%; in experiment [17], 92.7%; in [18], 101%. Besides, the growth in experiment [19] was 100%.
For `Fc1ccc2nc(-c3cc(-c4ccc5c(c4)OCO5)n[nH]3)[nH]c2c1`, the growth in experiment [1] is 64%; in experiment [2] it was 66.1%; in [3] it was 64.9%; in [4], 75.5%; in experiment [5], 40.9%; in experiment [6], 64.9%. For the same molecule, the growth in experiment [7] is 33.7%; in [8], 60.1%; in [9] it was 56.8%; in experiment [10], 84.7%; in [11] it was 78.3%; in [12], 15.5%. The growth in experiment [13] is 57.7%; in experiment [14], 67.6%; in [15], 63.1%; in experiment [16], 77.5%; in experiment [17], 56.3%; in [18], 84.9%. For the same molecule, the growth in experiment [19] is 49.5%.
`NC(Cc1ccc(O)cc1)C(=O)N/N=C/c1ccccc1O` (configuration not stated): the growth in experiment [1] is 99.9%; in [2], 103%; in experiment [3], 94%; in [4], 105%; in experiment [5] it was 108%; in [6], 56.6%. The growth is 96.6% in experiment [7]; 97.5% in experiment [8]; 104% in [9]; 123% in experiment [10]; 105% in experiment [11]; 105% in experiment [12]. Also, the growth in [13] was 80.2%; in experiment [14] it was 109%; in [15] it was 115%; in [16], 104%; in [17], 104%; in experiment [18], 101%. In experiment [19], the growth is 98.7%.
